TLR4-MyD88 BLA = inhibitors of human TLR4-MyD88 binding; O00206+Q99836; HeLa CL3-4 TLR4/MyD88 BLA complementation, FRET ratio; inhibition, % at 8.4 µM; 200,000 tested, 0.18% active; AID 861; in the data active means inhibition above about 25%;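 further: 0% = vehicle and 100% = reference inhibitor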
GRK2 inh = human GRK2 inhibition via aptamer displacement | P25098 | bead flow cytometry, FAM-aptamer displacement from GRK2 | 330,000 tested, 0.59% active | inhibition of aptamer binding, % at 10 µM;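 active means inhibition of aptamer binding above 40%, roughly 3 SD of noise, on plates passing a quality check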;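 further: median bead fluorescence of bound FAM aptamer so fluorescent compounds give negative values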
TLR9-MyD88 inh = blocks human TLR9 binding to MyD88 | Q9NR96+Q99836 | CHO BLA complementation TLR9-MyD88, CCF4 FRET ratio | inhibition, % at 4.98 µM | 340,000 tested, 0.21% active | AID 504734;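 active means inhibition above the mean over all tested compounds plus 3 SD, cut at about 21% in these data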;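 further: 0% = DMSO only wells and 100% = clavulanate BLA inhibitor control wells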
Target sequence (Q99836 whole entry, looked up): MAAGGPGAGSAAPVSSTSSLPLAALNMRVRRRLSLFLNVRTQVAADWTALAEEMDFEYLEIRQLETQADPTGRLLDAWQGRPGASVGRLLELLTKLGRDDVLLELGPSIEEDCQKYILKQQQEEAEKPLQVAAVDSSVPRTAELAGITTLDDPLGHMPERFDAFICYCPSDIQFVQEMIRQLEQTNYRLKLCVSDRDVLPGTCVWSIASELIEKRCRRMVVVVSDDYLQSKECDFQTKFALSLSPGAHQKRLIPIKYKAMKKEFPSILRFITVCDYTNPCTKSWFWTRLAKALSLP
Target sequence (Q9NR96 whole entry, looked up): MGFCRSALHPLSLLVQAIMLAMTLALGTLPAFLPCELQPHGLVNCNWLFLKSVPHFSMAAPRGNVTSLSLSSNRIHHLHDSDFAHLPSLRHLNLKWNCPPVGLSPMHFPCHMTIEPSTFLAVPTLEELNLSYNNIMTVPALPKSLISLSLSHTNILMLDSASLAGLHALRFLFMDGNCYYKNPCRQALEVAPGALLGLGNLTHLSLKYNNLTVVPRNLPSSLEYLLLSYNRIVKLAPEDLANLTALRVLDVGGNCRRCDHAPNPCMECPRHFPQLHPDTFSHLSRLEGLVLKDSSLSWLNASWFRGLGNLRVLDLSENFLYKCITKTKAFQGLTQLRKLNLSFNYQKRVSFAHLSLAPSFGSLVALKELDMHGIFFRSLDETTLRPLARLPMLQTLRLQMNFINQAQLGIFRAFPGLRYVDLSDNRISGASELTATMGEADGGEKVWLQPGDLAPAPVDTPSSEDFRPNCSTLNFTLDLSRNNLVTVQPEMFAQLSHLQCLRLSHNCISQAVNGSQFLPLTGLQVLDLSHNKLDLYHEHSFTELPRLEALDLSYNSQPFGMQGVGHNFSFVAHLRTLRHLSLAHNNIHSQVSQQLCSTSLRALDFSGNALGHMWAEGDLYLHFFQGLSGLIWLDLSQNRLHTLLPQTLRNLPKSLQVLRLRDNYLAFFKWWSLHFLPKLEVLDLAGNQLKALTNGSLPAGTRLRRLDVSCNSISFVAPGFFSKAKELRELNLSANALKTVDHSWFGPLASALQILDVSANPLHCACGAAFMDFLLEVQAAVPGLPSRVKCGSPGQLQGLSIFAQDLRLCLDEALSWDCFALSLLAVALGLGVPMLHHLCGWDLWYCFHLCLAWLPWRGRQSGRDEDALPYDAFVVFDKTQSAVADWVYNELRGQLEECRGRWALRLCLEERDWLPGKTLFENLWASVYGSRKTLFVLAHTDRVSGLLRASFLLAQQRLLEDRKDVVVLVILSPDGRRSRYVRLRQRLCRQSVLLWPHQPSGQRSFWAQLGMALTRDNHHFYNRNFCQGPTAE
ANO1 block = blocks the mouse calcium-activated chloride channel TMEM16A; normalized B-score (activity score, 25-100; higher = stronger inhibition) at 10 µM; AID 588511; Q8BHY3; 310,000 tested, 1.2% active; HEK293 TMEM16A/YFP iodide influx fluorescence, ionomycin;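 active means ratio plate-corrected score three or more library SD toward inhibition, starting fluorescence score within five deviations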;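 further: score derived from kinetic fluorescence span divided by baseline fluorescence per well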
TMEM16A act = activates or potentiates the mouse TMEM16A chloride channel. B-score at 10 µM. AID 623877. 340,000 tested, 0.3% active. HEK293 TMEM16A/YFP-H148Q/I152L, iodide quench fluorescence; hits give low values;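 active means fluorescence-ratio B-score plate-corrected deviation score at least 3 library SD below zero, with starting fluorescence score within 5 deviations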;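 further: channel opened by trigger with iodide after compound preincubation; score built on the fluorescence ratio of max minus min over baseline; more negative score means more quench and so TMEM16A activation or potentiation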
NOD2-RIPK2 inh = inhibitors of human NOD2-RIPK2 interaction; 360,000 tested, 0.38% active; CHO BLA complementation NOD2-RIPK2, CCF4 ratio; inhibition, % at 4.98 µM; AID 624267; O43353; in the data active means inhibition above about 21%;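 further: 0% = vehicle only and 100% = reference blocker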
TLR9-MyD88 cf = TLR9-MyD88 interaction inhibition, confirmation. CHO TLR9/MyD88 BLA complementation, CCF4 FRET ratio. 680 tested, 51% active. shares compounds with TLR9-MyD88 inh. AID 540250. inhibition, % at 4.98 µM;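 active means mean inhibition across three repeats above about 21% taken from the earlier screen, limit read from the data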;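 further: blue over green emission ratio reports constitutive TLR9 MyD88 association via BLA complementation; 0% = DMSO vehicle wells and 100% = clavulanate BLA inhibitor wells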
BLA counter = beta-lactamase reporter inhibition, counter-screen artifact; shares compounds with TLR9-MyD88 inh; CHO-BLA cells, CCF4 FRET ratio, BLA reporter; inhibition, % at 4.98 µM; 680 tested, 7% active; AID 540251;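 active means mean inhibition above a 50% cutoff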;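 further: counterscreen of TLR9-MyD88 hits on CMV-driven BLA in CHO-K1 cells; 0% = DMSO alone and 100% = clavulanate blocking BLA; higher means less blue over green ratio so more BLA blockade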
TLR9 CHO cytotox = CHO cell toxicity counter-screen for TLR9-MyD88 inhibitors. shares compounds with TLR9-MyD88 inh. TLR9-MyD88 CHO cells cytotoxicity, luminescence. AID 588336. 680 tested, 39% active. inhibition, % at 4.98 µM; in the data active means inhibition above about 11%
An asterisk follows results filed as active; i = inactive; . = not tested or not shown. Only some compounds are listed: those with a hit (about 2.2% of all), similar ones and a draw of the others.

SMILES | TLR4-MyD88 BLA | GRK2 inh | TLR9-MyD88 inh | ANO1 block | TMEM16A act | NOD2-RIPK2 inh | TLR9-MyD88 cf | BLA counter | TLR9 CHO cytotox
CC[C@@H]1CC=C[C@H]2[C@H]1C(=O)N(Cc1ccccc1)[C@H]2c1ccc(C(F)(F)F)cc1 | . | 1 | 0 | i | i | -1 | . | . | .
CCn1nc(-c2ccccc2)c2nc3ccccc3nc21 | 25 | 5 | 25* | i | i | 10 | 35* | 34 | 4
COc1cccc(-c2cnc3c(NC(C)=O)cc(-c4ccc(S(C)(=O)=O)cc4)cn23)c1 | . | . | . | . | . | -4 | . | . | .
Cc1nnc(Sc2cc(NCCO)c([N+](=O)[O-])c3nonc23)s1 | 2 | . | 21* | . | i | 10 | 23* | 3 | 98*
CCCc1nnc(NC(=O)COC(=O)c2cc(C)nc3ccccc23)s1 | -12 | 2 | 2 | i | i | -5 | . | . | .
COC(=O)/C=C1\N/C(=N\c2nc(C)cc(C)n2)N(c2ccc(C)c(C)c2)C1=O | -11 | 0 | 6 | i | i | 2 | . | . | .
CCc1ccc(C(C)NC(=S)NC2CCCCC2)cc1 (centres undefined) | . | 1 | -3 | i | i | -5 | . | . | .
CC(C)(C)c1ccc(NC(=O)c2ccc3c(c2)S(=O)(=O)c2ccccc2C3=O)cc1 | . | 0 | 6 | i | i | 6 | . | . | .
O=C1c2cccc3c(O)ccc(c23)C(=O)N1c1ccc(Cl)cc1 | . | 2 | 27* | i | i | 7 | 12 | 15 | 0
O=C(N/N=C/c1cccc2ccccc12)c1cc2ccccc2o1 | . | . | 23* | . | i | -5 | 3 | -2 | 4
O=C(C1CCN(S(=O)(=O)c2cccc3nonc23)CC1)N1CCCCC1 | . | 3 | 1 | i | i | -6 | . | . | .
Cc1ccc(NC(=O)c2cccc(C(F)(F)F)c2)cc1NC(=O)c1[nH]cnc1C(N)=O | . | 0 | 28* | . | i | -6 | 2 | 5 | -3
COc1ccc(NC(=O)c2sc3nc(-c4cccnc4)ccc3c2N)cc1 | . | 0 | 34* | i | i | 12 | 8 | 5 | 8
CN(C)S(=O)(=O)c1cccc(NC(=O)c2cc([N+](=O)[O-])ccc2N2CCCCC2)c1 | . | 0 | 22* | . | i | 8 | 1 | 2 | 4
O=C1c2ccccc2NC(c2ccc(-c3cccc([N+](=O)[O-])c3)o2)N1O (centres undefined) | 2 | 0 | 22* | i | i | 3 | 8 | 7 | 43*
Cc1ccc(S(=O)(=O)C=CS(=O)(=O)c2ccc(C)cc2)cc1 | . | . | 29* | . | . | 7 | 37* | 24 | 97*
COC(=O)c1cc(C#N)c(N2CCOCC2)nc1C | -5 | 2 | 22* | i | i | -7 | -4 | -4 | 0
O=C1C(Cl)=C(NCCc2ccccc2)C(=O)c2ccccc21 | . | . | 21* | . | i | 1 | 50* | 5 | 98*
Cc1coc2c(C)c3oc(=O)c(CCC(=O)N4CCC(C(=O)NCCCC(=O)O)(c5ccccc5)CC4)c(C)c3cc12 | . | 3 | -4 | i | i | 1 | . | . | .
O=C(OCCN1C(=O)c2cccc3c(N4CCOCC4)ccc(c23)C1=O)c1cccc(Cl)c1 | 6 | 1 | . | i | . | . | . | . | .
CCCN1CCc2c(sc(NC(=O)c3ccc(S(=O)(=O)N(C)c4ccccc4)cc3)c2C(N)=O)C1 | . | 0 | 0 | i | i | 2 | . | . | .
CCc1ccc2[nH]c(=O)c(CN(Cc3ccccc3)Cc3nnnn3Cc3ccco3)cc2c1 | -2 | 1 | -2 | i | i | -9 | . | . | .
O=C1CCCCCC1C1(O)C(=O)Nc2ccccc21 (centres undefined) | 13 | 2 | 32* | i | i | -3 | 1 | 0 | 1
COc1ccc(C(=O)/C(=C\c2ccco2)N2C=CC=CC2=C(C#N)C#N)cc1 | 6 | 0 | 28* | i | i | 85* | 19 | 9 | 96*
Cn1nc(C(C)(C)C)cc1C(=O)N1CCCCC1c1cc(C(=O)Nc2ccccc2)no1 (centres undefined) | . | . | . | . | . | 0 | . | . | .
SMILES | TLR4-MyD88 BLA | GRK2 inh | TLR9-MyD88 inh | ANO1 block | TMEM16A act | NOD2-RIPK2 inh | TLR9-MyD88 cf | BLA counter | TLR9 CHO cytotox
CC1C/C(=C/c2ccncc2)C(=O)/C(=C/c2ccncc2)C1 (centres undefined) | 6 | 0 | -2 | i | i | 6 | . | . | .
Cc1ccc(C)c(S(=O)(=O)N2CCN(CC(=O)N3CCc4ccccc4C3)CC2)c1 | -6 | 0 | 36* | i | i | -10 | -2 | 3 | 0
CCCCNC(=O)C[C@@H]1C[C@@]2(C(=O)OCC)CCC=C2N(CCC2=CCCCC2)C1=O | . | . | . | . | . | -2 | . | . | .
COc1ccccc1CNC(=O)COC(=O)c1cnc(C)cn1 | . | . | 6 | . | . | -3 | . | . | .
O=[N+]([O-])c1cnc(Sc2ccncn2)s1 | . | 0 | 31* | 25* | i | 80* | 46* | 1 | 99*
COc1ccccc1C1C=C(c2ccc(Cl)cc2)Nc2nc(N3C(=O)CCC3=O)nn21 (centres undefined) | 8 | 4 | 47* | i | i | 53* | 14 | 19 | -2
COc1cc(CN(C)C(C)C(=O)Nc2ccc([N+](=O)[O-])cc2Cl)ccc1OC(F)F (centres undefined) | -15 | 0 | 3 | i | i | 6 | . | . | .
O=S(=O)(c1ccccc1)c1nc(Nc2cccc(O)c2)sc1Cl | -8 | 0 | 21* | 100* | i | 7 | -1 | -3 | -1
CN1CCN(C(=O)CSc2nc(-c3cccs3)cc(-c3cccs3)c2C#N)CC1 | -10 | 0 | 24* | i | i | 18 | 21 | 19 | 5
CCOc1ccccc1N(CC(=O)Nc1ccccc1C(=O)N1CCCC1)S(C)(=O)=O | . | 0 | -8 | i | i | -8 | . | . | .
Cc1cc(NC(=O)c2c([N+](=O)[O-])cnn2C)no1 | -13 | 3 | 34* | i | i | -9 | 3 | -6 | 0
O=C(Nc1c2c(nn1-c1ccccc1)CS(=O)(=O)C2)c1ccccc1Br | . | 13 | 23* | i | i | 9 | 8 | 10 | -1
Cc1ccc(S(=O)(=O)c2nc(Nc3ccccc3)sc2Cl)cc1 | 5 | . | 5 | . | i | -1 | . | . | .
Cc1cc(/C=C2\Cc3ccccc3C2=O)c(C)n1-c1ccccc1 | 1 | 3 | 21* | i | i | 10 | 19 | 23 | 8
